Screen size: about 96,000 compounds; about 1,200 (1.2%) were called active. The sample holds actives, similar compounds and a random draw of the others, so the mix is not that of the screen. Values without a mark were called inactive. No stated cut-off is given here; in the data, active means activation fold above about 2; inactive means the rest.
target: Alkaline phosphatase, placental type (Homo sapiens) (UniProt P05187); test: PLAP enzyme activators, biochemical, luminescence, HTS (AID 696); settings: purified PLAP enzyme, luminescent substrate read-out; at 20 µM; stronger effect = higher value
Sequence (P05187 whole entry, looked up): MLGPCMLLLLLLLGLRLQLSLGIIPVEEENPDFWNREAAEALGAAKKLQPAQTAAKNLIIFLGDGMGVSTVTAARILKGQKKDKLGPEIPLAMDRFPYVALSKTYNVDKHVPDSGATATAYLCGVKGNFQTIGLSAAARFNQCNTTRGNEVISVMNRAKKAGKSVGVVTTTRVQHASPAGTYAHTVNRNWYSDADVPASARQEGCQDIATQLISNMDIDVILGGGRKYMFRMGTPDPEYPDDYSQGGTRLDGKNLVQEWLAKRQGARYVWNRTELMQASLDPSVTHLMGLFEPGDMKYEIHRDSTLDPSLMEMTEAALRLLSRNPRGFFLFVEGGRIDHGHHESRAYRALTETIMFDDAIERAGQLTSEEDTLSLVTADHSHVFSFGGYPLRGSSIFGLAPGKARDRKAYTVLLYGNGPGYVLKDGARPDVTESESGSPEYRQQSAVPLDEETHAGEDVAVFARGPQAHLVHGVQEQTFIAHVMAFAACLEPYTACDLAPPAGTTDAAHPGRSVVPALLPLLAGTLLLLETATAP

In order of falling activation fold:
1. O=C(Nc1ccc2c(c1)OCCO2)c1ccc(Cl)c(S(=O)(=O)N2CCCCC2)c1  1.7
2. Cc1cccc(NC(=O)CSC(N)=O)c1C  1.7
3. CCn1c(Cc2cccs2)nnc1SCC(=O)c1ccc(C)cc1  1.5
4. Cn1c(Cc2cccc3ccccc23)nnc1SCC(=O)N1CCN(c2cccc(Cl)c2)CC1  1.5
5. CCc1ccccc1NC(=O)CSc1nnc([C@@H](NC(=O)OC(C)(C)C)C(C)C)o1  1.4
6. CCN1CCC(=NNC(=O)c2ccc(C)c([N+](=O)[O-])c2)CC1  1.3
7. CC(=O)Nc1ccc(NC(=O)CSCc2cnn(-c3ccccc3)c2-n2cccc2)cc1  1.3
8. O=C1c2ccccc2C(=O)N1CC1c2ccccc2CCN1S(=O)(=O)c1ccccc1 (stereo unspecified)  1.2
9. C[C@H](NC(=O)OC(C)(C)C)c1nnc(SCC(=O)Nc2ccc(Br)cc2)o1  1.2
10. CC1CCN(C(NC(=O)c2ccco2)C(=O)c2ccccc2)CC1 (stereo unspecified)  1.1
11. O=C(COc1ccc(Cl)cc1)N1CCN(S(=O)(=O)c2ccc(Cl)cc2)CC1  1.1
12. COc1ccc(NC(=O)CN2CCN(S(=O)(=O)c3ccc(F)cc3)CC2)cc1Cl  1.1
13. NC(=O)c1ccsc1NC(=O)c1ccco1  1
14. O=c1cc(N2CCN(Cc3ccccc3)CC2)c(-c2ccccc2)n[nH]1  1
15. COc1ccccc1NC(=O)CN1CCN(S(=O)(=O)c2ccc(Br)cc2)CC1  1
16. Cc1ccc(CNC(=O)C2CC(c3ccccc3[N+](=O)[O-])=NO2)o1 (stereo unspecified)  0.9
17. Cc1cc(C(=O)NCCCc2ccccc2)no1  0.9
18. CCC(=O)Nc1ccc(C(=O)Nc2cc(C)on2)cc1  0.9
19. Cc1c(CCO)c(=O)[nH]n1C(=O)c1c(F)cccc1F  0.9
20. Cc1ccc(F)c(NC(=O)CCc2ccccc2)c1  0.9
21. CCCSc1nc2c(c(=O)[nH]c(=O)n2C)n1CCc1ccccc1  0.9
22. Cn1c(=O)[nH]c(=O)c2c1nc(N(CCO)Cc1ccccc1)n2Cc1ccccc1Cl  0.8
23. Cc1cc(C)cc(OCc2nnc(SCC(=O)Nc3ccccc3)o2)c1  0.8
24. C1=C(CCNc2ncnc3c2cnn3-c2ccccc2)CCCC1  0.7

CC(NC(=O)c1ccco1)C(=O)Nc1nc(-c2ccccn2)cs1 (stereo unspecified) was tested, and the activation fold was 2.4 (active).
CCCCNC(=S)NNC(=O)c1cc(C)on1 was tested, and the activation fold was 2 (active).
For O=C(NCCC1=CCCCC1)C1CCN(Cc2cnn(-c3ccccc3)c2-n2cccc2)CC1, the activation fold was 2.3 (active).
In the case of COc1cc2c(cc1NC(=O)CN1CCN(S(=O)(=O)c3ccc(F)cc3)CC1)oc1ccccc12, the activation fold is reported as 2.2 (active).
In the case of CN(Cc1ccccc1)c1nc2c(c(=O)[nH]c(=O)n2C)n1CCSc1nc2ccccc2[nH]1, the activation fold is reported as 2 (active).
In the case of CCc1ccccc1NC(=O)CSc1nnc([C@@H](NC(=O)OC(C)(C)C)C(C)CC)o1 (stereo partly specified), the activation fold is reported as 2 (active).
Cc1cccc(NC(=O)CSc2nnc(CCCCCNC(=O)OC(C)(C)C)o2)c1C was tested, and the activation fold was 2.4 (active).

— PubChem BioAssay AID696 (Sanford-Burnham Center for Chemical Genomics, 2007)
